We go through 13 compounds from PubChem BioAssay (NCI).

About 83,000 compounds went through this panel and 20% of them were active in at least one assay; those are over-represented in the sample as a whole.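 Activity criterion: percent growth below 10, measured after cells in 96-well plates were exposed to a single compound concentration for 48 hours.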 Values without a mark were called inactive. The source made the active and inactive calls.

Holding throughout (experiment): NCI-60 one-dose screen, 48 h (100 = growth as untreated, 0 = no growth, -100 = all killed)
One test deals with OVCAR-8 ovarian. Conditions: 10 µM unless noted.
A further test has as its system OVCAR-5 ovarian. The note with it: 10 µM unless noted.
The subject of a further test is SK-OV-3 ovarian. Conditions: 10 µM unless noted.
A further test has as its system IGROV1 ovarian. The note with it: 10 µM unless noted.
The subject of the next test is OVCAR-3 ovarian. Conditions: 10 µM unless noted.
A further test deals with HS 578T breast. The note with it: 10 µM unless noted.
Another test relates to NCI/ADR-RES ovarian. Conditions: 10 µM unless noted.
For another test, the system named is T-47D breast. The note with it: 10 µM unless noted.
For the next test, the system named is BT-549 breast. The note with it: 10 µM unless noted.
Another test deals with MDA-MB-435 melanoma. Conditions: 10 µM unless noted.
Another test has as its system SW-620 colon. Conditions: 10 µM unless noted.
For the next test, the system named is MCF7 breast. Conditions: 10 µM.
Another test has as its system HCT-116 colon. Conditions: 10 µM unless noted.
For a further test, the system named is HCC-2998 colon. The note with it: 10 µM unless noted.
Another test has as its system KM12 colon. The note with it: 10 µM unless noted.
A further test concerns OVCAR-4 ovarian. The note with it: 10 µM unless noted.

For the compound `COc1ccc(-c2nnc(COc3ccc(C(=O)/C=C/c4ccco4)cc3)o2)cc1`, the growth with OVCAR-8 ovarian is 73.9%; with OVCAR-5 ovarian it was 97.7%; with SK-OV-3 ovarian, 92.8%; in the test with IGROV1 ovarian, 87.6%; in the test with OVCAR-3 ovarian it was 64.1%; with HS 578T breast it was 92.6%. The growth with NCI/ADR-RES ovarian is 89.2%; with T-47D breast, 80.6%; with BT-549 breast, 79.2%; in the test with MDA-MB-435 melanoma, 10.9%; with SW-620 colon, 31%; in the test on MCF7 breast, 19.6%. Moreover, the values for the growth in the test on HCT-116 colon, with HCC-2998 colon and in the test on KM12 colon were -10.2% (active), 98.2% and 18.2%, respectively.

For `CC(=S)NC(=O)C(=O)/C=C1/NC(=O)C(=O)S1`, the growth with OVCAR-8 ovarian was 106%; in the test with OVCAR-5 ovarian it was 107%; in the test on OVCAR-4 ovarian, 106%; in the test with OVCAR-3 ovarian, 122%; in the test with HS 578T breast it was 107%; with NCI/ADR-RES ovarian, 103%. The growth was 107% with T-47D breast; 106% with BT-549 breast; 106% in the test with MDA-MB-435 melanoma; 106% in the test on SW-620 colon; 104% in the test with MCF7 breast; 114% with HCT-116 colon. The growth is 108% in the test with HCC-2998 colon and 107% with KM12 colon.

For `O=C(c1nc2ccccc2[nH]1)C1C(c2ccc(F)cc2)C2CC3CCCCC3N2[C@@]12C(=O)Nc1ccc(Cl)cc12` (stereo not given in full), the growth in the test with OVCAR-8 ovarian is 61.2%; in the test on OVCAR-5 ovarian, 61.8%; in the test with OVCAR-4 ovarian, 31.5%; in the test on IGROV1 ovarian, 42.8%; in the test with OVCAR-3 ovarian it was 50.1%; in the test with HS 578T breast it was 69.2%. For the same compound, the growth in the test with NCI/ADR-RES ovarian was 51%; in the test on T-47D breast it was 37.4%; in the test on BT-549 breast, 77.4%; in the test with MDA-MB-435 melanoma, 42.4%; with SW-620 colon, 41%; in the test on MCF7 breast, 21.4%. In addition, the growth in the test on HCT-116 colon was 28%; with HCC-2998 colon, 43%; with KM12 colon it was 43.9%.

In the case of `COc1ccc(Cn2cc(Cn3c(=O)c(-c4nc5ccccc5[nH]4)cc4ccccc43)nn2)c(OC)c1OC`, the growth is 23.9% in the test with OVCAR-8 ovarian; 19.1% in the test with OVCAR-5 ovarian; 0.605% (active) in the test on OVCAR-4 ovarian; 27% in the test with IGROV1 ovarian; -32.5% (active) in the test with OVCAR-3 ovarian; -9.86% (active) in the test on HS 578T breast. Also, the growth in the test with NCI/ADR-RES ovarian was -2.32% (active); with T-47D breast, 29.7%; in the test on BT-549 breast, -12.2% (active); with MDA-MB-435 melanoma it was -79.6% (active); in the test on SW-620 colon, 16.9%; in the test on MCF7 breast, 17.1%. Moreover, the growth in the test on HCT-116 colon is 5.1% (active); in the test with HCC-2998 colon, -11.7% (active); in the test on KM12 colon, 4.44% (active).

With `COc1ccc2[nH]c(O)c(N=NC(=O)c3oc4ccccc4c3C)c2c1`, the growth was 37.8% in the test on OVCAR-8 ovarian; 41.7% with OVCAR-5 ovarian; -52.8% (active) in the test with OVCAR-4 ovarian; 6.33% (active) in the test on IGROV1 ovarian; -65.5% (active) in the test with OVCAR-3 ovarian; 25.5% with HS 578T breast. The growth in the test with NCI/ADR-RES ovarian is 30.5%; with T-47D breast it was -39.2% (active); in the test on BT-549 breast, 70.1%; in the test with MDA-MB-435 melanoma, 28.9%; with SW-620 colon, 35.1%; in the test on MCF7 breast it was 22.9%. The growth with HCT-116 colon was -28.6% (active); in the test on HCC-2998 colon, 45.5%; in the test with KM12 colon, 43.8%.

Turning to `Cn1c(/C=C(\C#N)c2cccc(C(F)(F)F)c2)nc2c(N3CCOCC3)nc(Cl)nc21`, the growth in the test on OVCAR-8 ovarian is 7.88% (active); in the test with OVCAR-5 ovarian, -53.7% (active); in the test on OVCAR-4 ovarian it was -56.4% (active); in the test with IGROV1 ovarian, -27.7% (active); with OVCAR-3 ovarian, -85% (active); in the test on HS 578T breast, -12% (active). For the same compound, the growth in the test on NCI/ADR-RES ovarian was 20.1%; in the test on T-47D breast, -36.6% (active); in the test with BT-549 breast, -13.1% (active); in the test on MDA-MB-435 melanoma, -91.5% (active); in the test with SW-620 colon it was -68.8% (active); in the test on MCF7 breast, -54.1% (active). Also, the growth in the test on HCT-116 colon is -85.5% (active); with HCC-2998 colon, 14%; in the test with KM12 colon, 19.1%.

As for `COc1ccc(-c2cn3c(C(=O)Nc4ccccc4Cl)c(-c4ccccc4)c4c3n2CCCC4)cc1`, the growth in the test with OVCAR-8 ovarian was 83.6%; in the test with OVCAR-5 ovarian, 79.8%; with OVCAR-4 ovarian, 74.6%; in the test on SK-OV-3 ovarian, 86.4%; with OVCAR-3 ovarian it was 84.1%; in the test on HS 578T breast it was 114%. Further, the growth was 81.7% with NCI/ADR-RES ovarian; 78.9% in the test on T-47D breast; 86.4% in the test on BT-549 breast; 80% with MDA-MB-435 melanoma; 82.5% with SW-620 colon; 71.3% with MCF7 breast. The growth in the test on HCT-116 colon is 73.2%; in the test with KM12 colon, 82.8%.

On to `COc1ccccc1N1C(=N)S/C(=C\c2ccc(OCc3ccccc3F)cc2)C1=O`, for which the growth in the test with OVCAR-8 ovarian is 55.3%; in the test on OVCAR-5 ovarian it was 101%; in the test on SK-OV-3 ovarian, 102%; in the test with IGROV1 ovarian it was 73.5%; in the test with OVCAR-3 ovarian, 86.7%; in the test on HS 578T breast, 86.7%. The growth was 71.3% in the test with NCI/ADR-RES ovarian; 66.8% in the test on T-47D breast; 97.4% with BT-549 breast; 90.4% with MDA-MB-435 melanoma; 88.1% with SW-620 colon; 33% in the test on MCF7 breast. The growth with HCT-116 colon was 67.8%; with HCC-2998 colon, 109%; with KM12 colon, 71.2%.

Turning to `O=C1N=c2ccccc2=C1c1sc(=Nc2ccccc2)n(Nc2ccccc2)c1O`, the growth in the test on OVCAR-8 ovarian is 105%; in the test with OVCAR-5 ovarian, 101%; in the test on OVCAR-4 ovarian, 43.5%; in the test with IGROV1 ovarian it was 96.2%; in the test with OVCAR-3 ovarian it was 110%; with HS 578T breast, 102%. The growth in the test on NCI/ADR-RES ovarian was 108%; in the test with T-47D breast, 97.6%; with BT-549 breast, 106%; in the test on MDA-MB-435 melanoma, -23% (active); with SW-620 colon, 108%; in the test on MCF7 breast it was 103%. Besides, the growth in the test on HCT-116 colon was 104%; in the test on HCC-2998 colon it was 116%; in the test on KM12 colon it was 103%.

As to `COC(=O)[C@@H]1CCCN1C(=O)[C@H]1CCCN1C(=O)[C@@H](Cc1c[nH]c2ccccc12)NC(=S)Nc1cc(C(F)(F)F)cc(C(F)(F)F)c1`, the growth was 60.1% in the test with OVCAR-5 ovarian; 47.2% with OVCAR-4 ovarian; 29.2% with IGROV1 ovarian; 47% in the test with OVCAR-3 ovarian; 11.6% in the test on HS 578T breast; 67.1% with NCI/ADR-RES ovarian. Further, the growth is 37.3% in the test with T-47D breast; 78.9% with BT-549 breast; 31.9% in the test with MDA-MB-435 melanoma; 63.1% in the test with SW-620 colon; 25.3% with MCF7 breast; 36.9% in the test with HCT-116 colon. For the same compound, the growth with HCC-2998 colon is 20.8%; in the test with KM12 colon, 40.1%.

In the case of `CCOC(=O)C1=CN(C)C=C(C(=O)OCC)C1c1cc(Br)c(OCC)c(OC)c1`, the growth in the test with OVCAR-8 ovarian is 56.8%; in the test with OVCAR-5 ovarian, 63.5%; in the test on OVCAR-4 ovarian it was 54.9%; with OVCAR-3 ovarian it was 64.9%; in the test on HS 578T breast, 62.9%; in the test with NCI/ADR-RES ovarian, 73%. For the same compound, the growth with T-47D breast was 74.9%; in the test with BT-549 breast, 84.9%; in the test on MDA-MB-435 melanoma, 15.6%; in the test on SW-620 colon, 48.6%; with MCF7 breast, 14.7%; in the test with HCT-116 colon, 43.9%. In addition, the growth in the test on HCC-2998 colon is -16.5% (active); with KM12 colon, 48.4%.

`CCCSC1=NC2C(N(CC)C(=O)N2CC)N1/N=C/C=C/c1ccccc1[N+](=O)[O-]` (stereo not given): the growth in the test on OVCAR-8 ovarian is 33.7%; in the test on OVCAR-5 ovarian, 48%; in the test with OVCAR-4 ovarian, 39.9%; in the test with IGROV1 ovarian, 29.9%; in the test with OVCAR-3 ovarian it was -15.8% (active); with HS 578T breast it was 18.5%. The growth with NCI/ADR-RES ovarian is 13.4%; with T-47D breast it was 64.1%; with BT-549 breast, 30.7%; in the test with MDA-MB-435 melanoma, -30.1% (active); in the test with SW-620 colon, 37.3%; in the test with MCF7 breast it was 21.8%. Moreover, the growth in the test with HCT-116 colon was 7.28% (active); in the test with HCC-2998 colon it was 15%; with KM12 colon it was 14.9%.

Regarding `Nc1ccc(-n2c(=O)oc3ccc(Cl)cc3c2=O)c(Cl)c1`, the growth in the test on OVCAR-5 ovarian is 25.6%; in the test with OVCAR-4 ovarian, 18.2%; in the test on SK-OV-3 ovarian, 5.68% (active); in the test on IGROV1 ovarian, 11.7%; with OVCAR-3 ovarian it was 5.11% (active); in the test with HS 578T breast, -4.07% (active). The growth in the test with NCI/ADR-RES ovarian was -1.91% (active); with T-47D breast, -8.23% (active); in the test on MDA-MB-435 melanoma, -5.78% (active); with SW-620 colon it was 5.14% (active); with MCF7 breast, 4.1% (active); with HCT-116 colon it was -4.7% (active). The growth is 10.2% with HCC-2998 colon and -33.7% (active) in the test with KM12 colon.
